High-throughput results as filed in PubChem BioAssay.
AF4-AF9 inh – inhibitors of human MLL-AF4/AF9 interaction; AlphaScreen, biotin-AF4 peptide binding to FLAG-AF9; P42568; AID 651704; inhibition, % at 10 µM; actives 0.47% (n = 350,000);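 active = every replicate reaching a set inhibition limit, whatever the replicate mean, cut at about 25% in these data; inconclusive = mean inhibition reaches that limit but some replicates miss it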;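 also: 0% = plate neutral control median and 100% = total signal loss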
ERAP1 inh – ERAP1 (human) enzyme inhibition | Q9NZ08 | inhibition, % at 10.7 µM | actives 0.15% (n = 340,000) | recombinant ERAP1, Leu-AMC fluorescence, 60 min;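 active = mean replicate inhibition of at least 30%, or all replicates individually reaching that 30% level; inactive = mean below 30% and not every replicate reaching it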;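 also: 0% = neutral control wells and 100% = L-leucinethiol positive control wells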
RAD52 inh – blocks human RAD52 DNA annealing | actives 0.46% (n = 360,000) | P43351 | recombinant RAD52 DNA annealing, FRET fluorescence | inhibition, % at 18.7 µM;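 active = every replicate showing at least 50% inhibition; inconclusive = mean inhibition at least 50% but not in every replicate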
Target sequence (P43351 whole entry, looked up): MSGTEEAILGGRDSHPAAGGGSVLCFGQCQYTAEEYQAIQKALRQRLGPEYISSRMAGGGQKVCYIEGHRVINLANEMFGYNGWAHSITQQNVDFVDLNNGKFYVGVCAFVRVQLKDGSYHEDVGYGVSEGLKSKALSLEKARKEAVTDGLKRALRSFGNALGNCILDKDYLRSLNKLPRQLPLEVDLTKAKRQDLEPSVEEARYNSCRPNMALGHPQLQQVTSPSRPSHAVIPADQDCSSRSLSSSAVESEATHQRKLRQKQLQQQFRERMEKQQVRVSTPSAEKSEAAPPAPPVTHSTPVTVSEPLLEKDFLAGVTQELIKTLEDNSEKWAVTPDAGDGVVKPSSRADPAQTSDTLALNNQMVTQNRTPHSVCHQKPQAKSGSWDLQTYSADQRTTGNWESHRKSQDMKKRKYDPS
DENV2 CPE – protects cells from dengue virus 2 cytopathic effect. DENV2-infected cells, cytopathic effect rescue, plate reader. CPE inhibition, % at 9.99 µM. actives 1.7% (n = 350,000). AID 651640; in the data active = CPE inhibition above about 20%, passing the limit was not always enough; inconclusive = no clear call, values can overlap the other calls; tested in BHK-21 cells;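 also: 0% = median of neutral control wells and 100% = median of positive control wells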
FGF22 binding-1 – shifts melting point of recombinant human FGF22 | Q9HCT0 | recombinant FGF22 thermal shift, SYPRO orange fluorescence; percent of sucrose octasulfate shift, DMSO zero | activity (Tm shift, normalised), % at 9.99 µM | actives 1.5% (n = 340,000);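 active = mean Tm shift, scaled 0 neutral to 100 positive control, at about 1.3% or above, every replicate too, limit read from the data; inconclusive = no clear call, values can overlap the other calls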
Target sequence (Q9HCT0 whole entry, looked up): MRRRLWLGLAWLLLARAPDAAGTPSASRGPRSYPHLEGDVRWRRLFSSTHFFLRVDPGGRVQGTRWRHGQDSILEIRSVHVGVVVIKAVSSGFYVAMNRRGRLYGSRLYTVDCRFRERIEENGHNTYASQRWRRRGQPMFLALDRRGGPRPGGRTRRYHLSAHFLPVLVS
FGF22 binding-2 – binds human FGF22 shifting its melting temperature; thermal shift activity, °C (ΔTm) at 38 µM; shares compounds with FGF22 binding-1; AID 720646; recombinant FGF22 thermal shift, SYPRO orange fluorescence; actives 2% (n = 1,000);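 active = fitted rise in melting shift crosses a set limit at or below the top valid dose tested; inconclusive = flat fit at mid-level activity, or a poor quality fit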
TSA no protein – shows thermal shift signal without protein, FGF22 counter-screen; shares compounds with FGF22 binding-1; compound-only SYPRO orange thermal shift counter-screen, no protein; AC50, µM (titrated, usually from 38 µM); actives 2% (n = 1,000);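 active = rising signal whose fitted curve reaches the 0.54 level within the top valid dose, showing a melting point, actives reach about 13 µM in these data; inactive = the rest, including activity in the opposite direction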; also: value is where the raw curve crosses a fixed level and not half-maximal
Active calls of the source: *; [ ] = dose if it differs, or a comment. A selection: hits, their analogues and other compounds. The true share with any hit is near 4%.

`Cc1c(C(=O)NCc2cccc(C(F)(F)F)c2)sc(=O)n1Cc1ccc(F)cc1` gave AF4-AF9 inh -5.8, RAD52 inh -24.7, DENV2 CPE -13.4 and FGF22 binding-1 -0.2.
`Cc1ccc(N(CCC#N)C(=O)COC(=O)c2cc(C)no2)cc1` gave AF4-AF9 inh 1.3, ERAP1 inh -4.1, RAD52 inh -4.3, DENV2 CPE 6.5, FGF22 binding-1 2.8*, FGF22 binding-2 0.076 and TSA no protein inactive.
`O=C(CN1C(=O)NC2(CCOc3ccccc32)C1=O)Nc1ccc(Br)cc1F` (stereo not drawn) gave AF4-AF9 inh 5.2, ERAP1 inh -2.4, RAD52 inh -10.7, DENV2 CPE 4.3, FGF22 binding-1 1.7*, FGF22 binding-2 -0.342 and TSA no protein inactive.
Screening O=C(N[C@H]1C=C[C@H](CC(=O)N2CCCCC2)O[C@H]1CO)c1cccc(F)c1 returned AF4-AF9 inh -16.3, ERAP1 inh 0.2, RAD52 inh 8.5, DENV2 CPE -8.0, FGF22 binding-1 1.5* and TSA no protein inactive.
`N#CCc1nn(-c2ccccc2)c2ncnc(N)c12` gave AF4-AF9 inh -2.4, ERAP1 inh -0.4, RAD52 inh -1.4, DENV2 CPE 2.9, FGF22 binding-1 1.5*, FGF22 binding-2 -0.003 and TSA no protein inactive.
COc1ccc(C(=O)N2C[C@@H]3[C@H](c4ccccc42)[C@@H](CO)N3Cc2ccccc2)cc1 was read as AF4-AF9 inh -0.2, ERAP1 inh 1.0, RAD52 inh -5.6, DENV2 CPE -4.1, FGF22 binding-1 1.3*, FGF22 binding-2 0.123[42 µM] and TSA no protein inactive.
COc1cccc(C(=O)Nc2cccc(NC(=O)c3cccs3)c2)c1 was read as AF4-AF9 inh 6.1, ERAP1 inh -6.0, RAD52 inh -8.7, DENV2 CPE 2.3, FGF22 binding-1 1.9*, FGF22 binding-2 -0.032 and TSA no protein inactive.
For C[C@H](CO)N1C[C@H](C)[C@H](CN(C)C(=O)NC2CCCCC2)OCCCC[C@H](C)Oc2ccc(NS(=O)(=O)c3cn(C)cn3)cc2C1=O the results were AF4-AF9 inh -3.4, ERAP1 inh -0.5, RAD52 inh 14.8 and FGF22 binding-1 0.0.
C=CCN1C(=O)[C@@]2(O[C@@H](CCn3cc(CCO)nn3)[C@H]([Si](C)(C)c3ccc(OC)cc3)[C@H]2C)c2cc(N3CCOC3=O)ccc21 was read as AF4-AF9 inh 2.6, ERAP1 inh 1.6, RAD52 inh 14.1, DENV2 CPE -3.9 and FGF22 binding-1 -0.2.
For C/C=C/c1ccc2c(c1)O[C@@H](CN(C)C(=O)Nc1ccc(F)cc1)[C@@H](C)CN([C@H](C)CO)S2(=O)=O the results were AF4-AF9 inh 2.5, ERAP1 inh -3.8, RAD52 inh 4.7, DENV2 CPE -0.7, FGF22 binding-2 -0.092 and TSA no protein inactive.
For Cc1ccc(CSC(Nc2ccc(F)cc2)=C(C#N)C#N)cc1 the results were AF4-AF9 inh 4.7, ERAP1 inh 0.4, RAD52 inh -5.4, DENV2 CPE 0.4 and FGF22 binding-1 -0.6.
For Cn1cccc1/C=N/NC(=O)Cc1cccc2ccccc12 the results were AF4-AF9 inh 20.4, ERAP1 inh 0.4, RAD52 inh -28.2, DENV2 CPE -5.0, FGF22 binding-1 2.1*, FGF22 binding-2 0.066 and TSA no protein inactive.
C[C@H](CO)N1C[C@H](C)[C@H](CN(C)S(=O)(=O)c2ccc(F)cc2)OCCCC[C@H](C)Oc2ccc(NC(=O)Nc3ccc4c(c3)OCO4)cc2C1=O was read as AF4-AF9 inh -1.9, ERAP1 inh 1.4, RAD52 inh -7.5 and DENV2 CPE -6.7.
Screening CO[C@@H]1CC[C@@H]2CCN(C)C(=O)C[C@@H](c3ccccc3)CN(C)C(=O)c3cc(C#N)ccc3OC[C@@H]1O2 returned AF4-AF9 inh -2.3.
Screening CC(=O)N(C)C[C@@H]1Oc2ncc(C#CC(C)(C)O)cc2C(=O)N([C@@H](C)CO)C[C@H]1C returned AF4-AF9 inh -14.8, ERAP1 inh 1.8, RAD52 inh 13.9, DENV2 CPE 20.1*, FGF22 binding-1 1.6*, FGF22 binding-2 -0.045 and TSA no protein inactive.
Screening Cc1noc(C)c1S(=O)(=O)N(C)C[C@H]1Oc2ccc(NC(=O)CCN3CCOCC3)cc2CC(=O)N([C@@H](C)CO)C[C@H]1C returned AF4-AF9 inh -0.5, ERAP1 inh -1.5, RAD52 inh -7.1, DENV2 CPE -2.8 and FGF22 binding-1 -0.1.
CC(C)OC(=O)N(C)C[C@@H]1OCc2ccccc2-c2ccccc2C(=O)N([C@H](C)CO)C[C@@H]1C was read as AF4-AF9 inh -3.0, ERAP1 inh 0.6, RAD52 inh 5.7, DENV2 CPE 1.1 and FGF22 binding-1 -0.2.
Screening CC(C)N1CCN(Cc2ccc(-c3ccccc3)cc2)CC1CCO (stereo not drawn) returned AF4-AF9 inh -2.7, ERAP1 inh -1.7, RAD52 inh -6.7, DENV2 CPE -0.1 and FGF22 binding-1 0.0.
`CC(C)C#Cc1cnc2c(c1)C(=O)N([C@H](C)CO)C[C@H](C)[C@H](CN(C)C(=O)c1cnccn1)O2` gave AF4-AF9 inh -12.0, ERAP1 inh -3.5, RAD52 inh 16.3, DENV2 CPE 16.4, FGF22 binding-1 1.5*, FGF22 binding-2 -0.007[42 µM] and TSA no protein inactive.
`COCC(=O)N1CC2(C1)CN(Cc1cccc(OC)c1)[C@H](CO)c1c2c2ccc(OC)cc2n1C` gave RAD52 inh -25.3, DENV2 CPE 2.6 and FGF22 binding-1 0.0.
`C=C1[C@@H](O)[C@H](Cc2ccccc2)N(Cc2ccccc2Br)S1(=O)=O` gave ERAP1 inh -3.3, RAD52 inh -29.7, DENV2 CPE 3.1, FGF22 binding-1 1.4*, FGF22 binding-2 0.119 and TSA no protein inactive.
For COc1cccc(NC(=O)N(C)C[C@H]2Oc3cc(-c4ccccc4F)ccc3S(=O)(=O)N([C@H](C)CO)C[C@H]2C)c1 the results were AF4-AF9 inh 0.8, ERAP1 inh 6.4, RAD52 inh 18.1, FGF22 binding-1 2.3*, FGF22 binding-2 0.137 and TSA no protein 11.5µM*.
`COc1ccc(CN(C)C[C@@H]2Oc3c(NS(=O)(=O)c4ccc(C)cc4)cccc3C(=O)N([C@@H](C)CO)C[C@H]2C)cc1` gave AF4-AF9 inh 1.3, ERAP1 inh 1.1, RAD52 inh -0.9, DENV2 CPE -12.8 and FGF22 binding-1 -0.1.
For CCC(=O)N1CC(=O)N2[C@H](CO)[C@H](c3ccc(C#Cc4cccc(F)c4)cc3)[C@@H]2C1 the results were AF4-AF9 inh 6.5, ERAP1 inh -0.5, RAD52 inh -1.0 and DENV2 CPE 6.5.
